The panel holds about 83,000 compounds, 20% with a hit somewhere; the sample as a whole holds those more often.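 Single-dose data. Exposure time 48 hours. Values below 10 considered active.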 Values without a mark were called inactive. The source made the active and inactive calls.
These compounds were tested on OVCAR-4 ovarian (assay: NCI-60 one-dose screen, 48 h (100 = growth as untreated, 0 = no growth, -100 = all killed)). Details: 10 µM unless noted.
Description: Growth inhibition of the OVCAR-4 human tumor cell line is measured as a screen for anti-cancer activity. Cells are grown in 96 well plates and exposed to the test compound for 48 hours. Compounds are tested at a single concentration, which is 10^-5 M for most compounds. The reported endpoint is percent growth (GI% or GIPRCNT), where numbers from 0 - 100% represent growth inhibition, and numbers from -100% - 0 represent cell death. For example, a value of 40 represents 60% growth inhibition. A value of 0 means no net growth occurred over the course of the experiment. A value of -40 indicates 40% of cells at the beginning of the experiment died by the end of the experiment. A value of -100 means all cells are dead at the end of the experiment.
NCI-60 Human Tumor Cell Lines Screen was performed using the standard one-dose NCI protocol, which is described in more detail at https://dtp.cancer.gov/discovery_development/nci-60/default.htm.
Compounds with GIPRCNT values below 10 were considered active. Activity score was based on GIPRCNT using the following formula: […]
Score is 0 for GIPRCNT values of 100 or above, 50 for GIPRCNT values of 0, and 100 for GIPRCNT values of -100.
For COc1cc(/C=C/c2ccccc2)cc(OC)c1, the growth was 105%. With COc1cc(C2CC(c3ccc(SC)cc3)=NN2C(C)=O)cc(OC)c1OC (stereo not given) the growth was 93.8%. CC(=O)CC(c1cccs1)c1c(-c2ccccc2)[nH]c2ccccc12 (stereo not given) showed a growth of 82.6%. For CSc1ncccc1C(=O)OCC(=O)Nc1oc(C)c2c(C)n[nH]c(=O)c12, the growth was 104%. Work on N#CC1=C(N)Oc2c(sc3c(Br)cccc23)C1c1ccc(Br)cc1 (stereo not given) yielded a growth of 48.9%. CN1C(=O)N(C)C2Nn3c(s/c(=C\c4ccccc4)c3=O)=NC21 (stereo not given) gave a growth of 101%. In the case of O=C(O)CCC(=O)Nc1nnc(-c2ccccc2)s1, the growth is reported as 109%. For O=C(Nc1nc2ccc(F)cc2s1)c1cccnc1Nc1ccc(Cl)cc1Cl, the growth was -31.3% (active). O=C(S)CNC(=O)c1ccccc1 was tested, and the growth was 110%. Work on Cc1[nH]c(C(=O)Nc2ccc(C(=O)N3CCNCC3)cc2OC(C)C)c(Cl)c1Cl yielded a growth of 81.9%. Cc1c(C(=O)NCCCc2ccccc2)sc2ncc(-c3ccc(Br)cc3)n12 gave a growth of 111%. With COc1cc(CNS(=O)(=O)c2ccc(C)cc2)ccc1OCc1cn(-c2ccccc2)nn1 the growth was 56.8%. CCOC(=O)c1cn2ncnc(Oc3ccc(NC(=O)NCCN(CC)CC)c(Cl)c3)c2c1C was tested, and the growth was 90.3%. COc1ccc(C2CC(c3ccc(Nc4ccnc5cc(Cl)ccc45)cc3)=NN2C=O)cc1 (stereo not given) gave a growth of 62.3%. Work on C=C1CC[C@H](C(C)C)[C@@H]2[C@H]1[C@H]1CC(=C)[C@@H](O)CC[C@@](C)(O)[C@@H]2O1 yielded a growth of 98.5%. With COc1ccc(C2C(C#N)=C(N)Oc3c2sc2c(C)cccc32)cc1 (stereo not given) the growth was 50.1%. With Cc1ccc(NC2=C(Cl)C(=O)c3nc(C)ccc3C2=O)cc1 the growth was -97.9% (active). Work on Oc1ccc(-c2nc3ccc4[nH]ncc4c3c3c2CCCC3)c2cccnc12 yielded a growth of 10.2%. COc1nc2ccc(C)cc2cc1-c1nc2c(cnn2-c2ccccc2)c(=O)[nH]1 showed a growth of 94.9%. CCOC(=O)C1=C(N)Oc2c(sc3c(C)cccc23)C1c1ccc(Cl)cc1 (stereo not given) gave a growth of 56.6%. CCOC(=O)c1sc2ncc(-c3ccc(OC)cc3)n2c1C showed a growth of 97.5%. In the case of BrCCCc1n(Cc2ccc3ccccc3c2)c2ccccc2[n+]1Cc1ccc2ccccc2c1, the growth is reported as -24.7% (active). With O=c1c2cc(F)ccc2sc2c(NCCCNCCO)nc3ccc(F)cc3c12 the growth was 41.5%. Work on COc1cc(C(=O)/C=C/c2c(Cl)nc3sccn23)cc(OC)c1OC yielded a growth of 90.6%. Fc1cc2c(cc1Cl)N(c1ncnc3ccc(-c4cnc5cnccn45)cc13)CC2 showed a growth of 94.8%. With O=C1c2cccc3cccc(c23)C(=O)N1Nc1nc(NC2CCCCC2)nc(N2CCOCC2)n1 the growth was 106%. COc1ccc(-c2conc2-c2ccccc2)cc1 was tested, and the growth was 47.8%. Work on O=C1CSC(c2c(Cl)cccc2Cl)N1c1nc(Cl)cc(=O)[nH]1 (stereo not given) yielded a growth of 130%. In the case of Brc1c[n+](Cc2ccc3ccccc3c2)cn1Cc1ccc2ccccc2c1, the growth is reported as -13.2% (active). In the case of N#CC1=C(N)Oc2c(sc3c(Br)cccc23)C1c1ccc([N+](=O)[O-])cc1 (stereo not given), the growth is reported as 39.8%. CC(=O)c1ccc(Nc2nc(C(C)=O)c(C)s2)cc1 showed a growth of 94.4%. With CN1C(=O)CNC(=O)[C@H](NC(=O)c2nc3ccccc3cc2O)CSSC[C@H]1C(=O)NCCCc1nc2ccccc2cc1O the growth was 96%. CCc1cccc2c3c(sc12)C(c1ccc(F)cc1)C(C#N)=C(N)O3 (stereo not given) was tested, and the growth was 60.4%. COc1ccc(/C=C/c2c(C(=O)/C=C/c3ccc(C(F)(F)F)cc3)c(C)nc3ccccc23)cc1 was tested, and the growth was -6.41% (active). Compound COc1ccc2[nH]c(-c3ccccc3)c(/C=C(\C#N)S(=O)(=O)c3ccccc3)c2c1 has a growth of 12.5%. Compound CCOC(=O)C1=C(N)Oc2c(sc3c(CC)cccc23)C1c1ccc(F)cc1 (stereo not given) has a growth of 58.7%. COc1cc2cc(Oc3ccc(NC(=O)Nc4cccc(C(F)(F)F)c4)cc3)c(C)nc2cc1OCCN1CCOCC1 was tested, and the growth was 20.1%. Compound O=[N+]([O-])c1ccc(Cl)c(-c2cc(CCCCO)on2)c1 has a growth of 97.4%. In the case of CCOC(=O)c1cn2ncnc(Oc3ccc(NC(=O)NCCN4CCOCC4)c(Cl)c3)c2c1C, the growth is reported as 96.3%. For N/C(=N\c1nc2ccccc2s1)NC(=O)Nc1cccc2ccccc12, the growth was 60.8%.
